Compound activity deposited in PubChem BioAssay by National Center for Advancing Translational Sciences (NCATS).
This is a sample that favours compounds with a hit; in the whole collection about 19% have one here.
uPA generation: blocks generation of uPA at the cell surface | cell surface uPA generation assay, qHTS | Potency, µM (top dose mostly 38.3 µM), without a hit: top-dose activity change, negative = inhibition, actives largely listed as inhibitors | 330,000 compounds, 0.31% hits | AID 540303; active means well fitted inhibition curve with a large enough effect; inconclusive means small, poorly fitted or top-dose-only effect; inactive means no such curve, though single readings can be large or run the other way; tested in mouse RAW 264.7 cells; further: potency means the concentration at half of the fitted maximal effect; nearly all actives have a fitted effect of over 55% in size
TDP1 cell CPT: growth inhibition of DT40 Tdp1-/-;hTDP1 cells with camptothecin (screen for TDP1 inhibitors); chicken DT40 Tdp1-/-;hTDP1 cells + 20 nM CPT, ATP luminescence, 48 h; 420,000 compounds, 12% hits; AID 686979; Potency, µM (highest dose often 46.2 µM), for the others: at the top dose activity change, negative = growth inhibition, actives largely listed as inhibitors; further: potency means the concentration at half of the fitted maximal effect; nearly all actives have a fitted effect of over 55% in size
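Chicken DT40 Tdp1-/- cells complemented with human TDP1, 400 cells/well, exposed to compounds plus 20 nM camptothecin for at least 48 h at 37 C; viability read as ATP content by CellTiter-Glo luminescence.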
HT1080-NT tox: kills 2HG-producing HT-1080-NT fibrosarcoma cells; HT-1080-NT fibrosarcoma viability, CellTiter-Glo ATP luminescence, 48 h; Potency, µM (titrated, usually from 46.1 µM), without a hit: at the highest dose activity, negative = less viability, most hits filed as cytotoxic; 360,000 compounds, 1.6% hits;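 further: NT is the 2HG producing partner of a matched IDH1 knockdown line; potency means the concentration at half of the fitted maximal effect; 0% = DMSO-treated cells and -100% = media-only wells without cells; nearly all actives have a fitted effect of over 55% in size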
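Viability by CellTiter-Glo luminescence after 48 h compound exposure at 37C of HT-1080-NT cells (750/well, RPMI, 5% FBS). % activity scaled between DMSO wells and medium-only wells, then curve-fitted and categorized by curve class.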
IL1B secr inh: inhibitors of inflammasome signaling (IL-1 beta secretion); THP-1 LPS/ATP IL-1B secretion, AlphaLISA, 16 h; hits give low values; 360,000 compounds, 4.7% hits; AID 743279; activity change, % at 57.5 µM; in the data active means activity change below about -50%; inconclusive means mostly about -30% to -49%
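THP-1 cells pretreated 1 hr with compounds (up to 57.5 uM final), then stimulated with LPS (250 ng/mL final) plus ATP (1.25 mM final); secreted IL-1B measured by AlphaLISA after 16 hr, decreased signal indicating inhibition.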
HT1080 IDH1KD tx: HT-1080 IDH1 knockdown cell toxicity (counter line). HT-1080 IDH1 knockdown viability, ATP luminescence, 48 h. Potency, µM (highest dose often 46.1 µM), inactives show at the top dose activity, negative = toxicity, usual class: cytotoxic. 360,000 compounds, 2% hits;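 further: potency means the concentration at half of the fitted maximal effect; 0% = DMSO wells and -100% = cell-free medium wells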
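After a 2 h attachment period, IDH1KD HT-1080 cells took pin-transferred compound for 48 h at 37 °C; ATP-based luminescence after 10 min room-temperature reagent incubation reported viability.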
DT40 TDP1 no CPT: qHTS for Inhibitors of human tyrosyl-DNA phosphodiesterase 1 (TDP1): qHTS in cells in absence of CPT. DT40 Tdp1-/- hTDP1 cells, no CPT, ATP luminescence, 48 h. Potency, µM (series often up to 46.2 µM), inactives show at the top dose activity change, negative = growth inhibition, actives largely listed as inhibitors. AID 686978, 2013. 420,000 compounds, 15% hits; further: potency means the concentration at half of the fitted maximal effect; nearly all actives have a fitted effect of over 55% in size
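Luminescent ATP content (CellTiter-Glo) served as the growth readout. Knockout chicken DT40 cells expressing human TDP1 were exposed to compounds without camptothecin for a minimum 48 hr at 37 °C.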
The depositor's hits bear a star; ? = inconclusive; . = no result given; ! = repeats disagree; [ ] = dose if it differs, or a comment. Unless noted, the call rests on the fitted dose curve; in most records, active means well fitted curve in the direction sought with a large enough effect; inconclusive means small, poorly fitted or top-dose-only effect, or another doubt; inactive means no such curve, though single readings can be large; an effect the other way counts as inactive or inconclusive. Unless noted, on the % scale 0 is the no-effect control and ±100 the full control effect.

SMILES	uPA generation	TDP1 cell CPT	HT1080-NT tox	IL1B secr inh	HT1080 IDH1KD tx	DT40 TDP1 no CPT
Cc1c(CC(=O)NCCC(C)C)c(=O)oc2cc3c(cc12)CCC(C)(C)O3	0%	-13%	11%	-10	11%	21µM*
COc1ccc(S(=O)(=O)Nc2cc(-c3cn4ccc(C)cc4n3)ccc2C)cc1OC	.	16µM*	.	.	.	16µM*
Cc1ccc(NC(=O)NCC(c2ccccc2)N(C)C)cc1 (centres undefined)	5%	2%	17%	-4	12%	3%
CC(C)OCCCn1c(=O)c2ccccc2n2c(CCC(=O)O)nnc12	-1%	-3%	13%	-11	14%	1%
CCOC(=O)c1ccc(Nc2nc(C(=O)OCC)nc3ccccc23)cc1	2%	5.8µM*	-23%	-2	?	2.6µM*
COc1cccc(COC(=O)c2ccc(-c3nnn(Cc4cccc(OC)c4)n3)cc2)c1	.	-25%	.	.	.	-29%
CC(OC(=O)c1cnccn1)C(=O)Nc1nc(-c2cccc([N+](=O)[O-])c2)cs1 (centres undefined)	-12%	?	5%	-20	-2%	?
Cc1cccc(C)c1NC(=O)C1(C)CSCC(=O)N1CCc1c[nH]c2ccccc12 (centres undefined)	.	?	-5%	1	-11%	?
CC(C)(C)c1cc(NC(=O)c2cccs2)no1	-11%	?	-21%	-51*	-24%	0%
CN(C(=O)c1cc2nc(-c3ccc4c(c3)OCO4)cc(C(F)(F)F)n2n1)c1ccc(OC(F)(F)F)cc1	.	-11%	.	.	.	-8%
Clc1ccc(-c2nnc(-c3ccc(Br)cc3)c(N3CCSCC3)n2)cc1	0%	12µM*	0%	-18	1%	12µM*
O=S1(=O)N[C@@H](Cc2ccccc2)COc2cccc(N3CCC[C@@H]3CO)c21	.	-12%	-3%	-13	3%	-29%
N[C@@H](Cc1cc(CP(=O)(O)O)cc(-c2ccccc2Cl)c1)C(=O)O	.	-17%	.	.	.	1%
O=C1Nc2ccccc2C(=O)N(Cc2ccccc2)C1C(=O)NC1CC1 (centres undefined)	.	6%	18%	23	4%	1%
COc1ccccc1-c1cc2c(c(OC)c1)OCCN(CCC(C)c1ccc(C)o1)C2 (centres undefined)	.	-14%[9.04 µM]	.	.	.	-13%
CCN1CCOC(=O)C1CC(=O)Nc1ccc(C(C)=O)cc1 (centres undefined)	.	21µM*	.	.	.	10µM*
CSCCC(C(=O)Nc1c(C)cccc1C)n1c(COc2ccc(C)cc2)nc2ccccc21 (centres undefined)	.	12µM*	-29%	-58*	?	9.2µM*
Cc1c(C(=O)Nc2ccccc2F)sc2ncn(CC(=O)N3CCOCC3)c(=O)c12	-2%	-3%	21%	13	11%	-1%
COc1cc(C2c3cc4c(cc3OC(N3CCOCC3)C2C)OCO4)cc(OC)c1OC(C)=O (centres undefined)	-12%	?	?	21	?	26µM*
CCOC(=O)c1c(C)n(-c2ccccc2)c2ccc(OC(=O)c3ccc(OCC)c(OCC)c3)cc12	.	?	.	.	.	18µM*
CCCN1CCN(C(=O)C2CCN(S(=O)(=O)c3c(C)noc3/C=C/c3ccc(C)cc3)CC2)CC1	?	21µM*	16µM*	?	?	21µM*
O=[N+]([O-])c1ccc(NN=Cc2ccc(O)cc2O)nc1	-14%	3.3µM*	?	88	3.3µM*	5.8µM*
COC(=O)Cc1ccc(NC(=S)N2CCN(c3ccc(F)cc3)CC2)cc1	-4%	12µM*	0%	0	9%	5.2µM*
N=c1c(C(=O)NCC2CCCO2)cc2c(=O)n3ccccc3nc2n1Cc1ccc(Cl)cc1 (centres undefined)	?	10µM*	-5%	-12	7%	16µM*
O=C1NC[C@@H](CCCCN2CCN(CCc3ccc(O)cc3)C(=O)C2=O)N(CCc2ccc(O)cc2)C1=O	.	-1%	25%	25	25%	-14%
SMILES	uPA generation	TDP1 cell CPT	HT1080-NT tox	IL1B secr inh	HT1080 IDH1KD tx	DT40 TDP1 no CPT
COc1ccc(N2CCN(CCCNC(=O)Cn3c(-c4cccs4)cc4ccccc43)CC2)cc1	.	18µM*	.	.	.	23µM*
CC1Sc2ccc(S(=O)(=O)N3CCC(C(=O)NCCc4ccccc4)CC3)cc2NC1=O (centres undefined)	-11%	?	-23%	19	-20%	?
Cc1cccc(N2CCN(C(=O)C3CCN(c4ncnc5c4nc4n5CCCCC4)CC3)CC2C)c1 (centres undefined)	-20%	6.5µM*	?	?	?	4.6µM*
CC(C)CC(O)(c1ccccc1)C(CN1CCOCC1)c1ccccc1 (centres undefined)	-1%	?	?	-7	?	21µM*
COc1ccc(C2C(C#N)=C(N)N(c3ccccc3C#N)C3=C2C(=O)CCC3)cc1CN1CCCC1 (centres undefined)	3%	?	1%	-7	-8%	?
OC1(C(F)(F)F)CC(c2ccc3ccccc3c2)=NO1 (centres undefined)	9%	14%	-26%	-4	-22%	4%
Cc1ccnc(NS(=O)(=O)c2cc(-c3cc(C)no3)ccc2C)c1	.	0%	.	.	.	-11%
Nc1cc(OCC(F)(F)F)cc([N+](=O)[O-])c1	0%	0%	4%	-10	2%	-7%
Cc1ccc(-c2nc(-c3cccs3)c(-c3cccs3)[nH]2)cc1	.	15µM*	.	.	.	12µM*
O=C(O)CCC(=O)c1cccc2ccccc12	3%	12%	3%	9	2%	-14%
O=C(N/N=C/c1ccc([N+](=O)[O-])o1)c1cc(-c2ccncc2)nc2ccccc12	.	7.1µM*	4µM*	-26	?	3.2µM*
Cc1occc1C(=O)Nc1ccc([N+](=O)[O-])cc1Br	-4%	1.3µM*	-2%	-20	-2%	29µM*
Nc1ncnc2c1ncn2C1CCCO1 (centres undefined)	-4%	3%	17%	18	0%	-7%
CO/N=C/c1ccc(N2CCN(C(=O)c3ccc(F)cc3)CC2)c([N+](=O)[O-])c1	-6%	15µM*	6%	-8	-13%	15µM*
